Compounds with a hit are over-represented: about 19% of the library has one in this group of screens.
DT40 TDP1 CPT – qHTS for Inhibitors of human tyrosyl-DNA phosphodiesterase 1 (TDP1): qHTS in cells in presence of CPT; chicken DT40 Tdp1-/-;hTDP1 cells + 20 nM CPT, ATP luminescence, 48 h; Potency, µM (doses to about 46.2 µM), without a hit: at the top dose activity change, negative = growth inhibition, most hits filed as inhibitors; actives 12% (n = 420,000); AID 686979, 2013; also: potency is read from the fitted curve at half-maximal effect; nearly all actives have a fitted effect of over 55% in size
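Chicken DT40 Tdp1-/- cells stably complemented with human TDP1 were seeded at 400 cells/well in medium containing 20 nM camptothecin, exposed to pin-transferred compounds, and grown at 37 °C for at least 48 hr. Viability was read as ATP luminescence.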
HT1080 IDH1KD tx – qHTS for induction of synthetic lethality in tumor cells producing 2HG: qHTS for the HT-1080-IDH1KD cell line. HT-1080 IDH1 knockdown viability, ATP luminescence, 48 h. Potency, µM (top dose mostly 46.1 µM), for inactives: top-dose activity, negative = toxicity, most hits filed as cytotoxic. actives 2% (n = 360,000). AID 686971, 2013;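 also: potency is read from the fitted curve at half-maximal effect; 0% = DMSO wells and -100% = cell-free medium wells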
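CellTiter-Glo luminescence after 48 h compound exposure at 37 degrees C of IDH1-knockdown HT-1080 cells in 5% FBS RPMI. %Activity scaled between DMSO wells and cell-free media wells, with curves fitted and assigned curve classes.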
DT40 TDP1 no CPT – qHTS for Inhibitors of human tyrosyl-DNA phosphodiesterase 1 (TDP1): qHTS in cells in absence of CPT; DT40 Tdp1-/- hTDP1 cells, no CPT, ATP luminescence, 48 h; Potency, µM (doses to about 46.2 µM), for inactives: at the top dose activity change, negative = growth inhibition, most hits filed as inhibitors; actives 15% (n = 420,000); also: potency is read from the fitted curve at half-maximal effect; nearly all actives have a fitted effect of over 55% in size
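Growth kinetics read by CellTiter-Glo luminescence after ≥48 hr at 37 °C. Cells: DT40 Tdp1-/- stably carrying human TDP1, 400 per well, compound exposure in the absence of CPT (DMSO vehicle).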
IL-1B inflam inh – qHTS for Inhibitors of Inflammasome Signaling: IL-1-beta AlphaLISA Primary Screen; THP-1 LPS/ATP IL-1B secretion, AlphaLISA, 16 h; active compounds read low; activity change, % at 57.5 µM; actives 4.7% (n = 360,000); AID 743279, 2014; in the data active = activity change below about -50%; inconclusive = mostly about -30% to -49%
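THP-1 cells pretreated 1 hr with compounds (up to 57.5 uM final), then stimulated with LPS (250 ng/mL final) plus ATP (1.25 mM final); secreted IL-1B measured by AlphaLISA after 16 hr, decreased signal indicating inhibition.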
HT1080NT lethal – qHTS for induction of synthetic lethality in tumor cells producing 2HG: qHTS for the HT-1080-NT fibrosarcoma cell line | HT-1080-NT fibrosarcoma viability, CellTiter-Glo ATP luminescence, 48 h | Potency, µM (titrated, usually from 46.1 µM), inactives show top-dose activity, negative = less viability, actives largely listed as cytotoxic | actives 1.6% (n = 360,000);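 also: NT is the 2HG producing partner of a matched IDH1 knockdown line; potency is read from the fitted curve at half-maximal effect; 0% = DMSO-treated cells and -100% = media-only wells without cells; nearly all actives have a fitted effect of over 55% in size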
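Toxicity toward the 2HG-producing NT line was scored as %Activity, normalised to DMSO and no-cell wells, from CellTiter-Glo luminescence after 48 hours' treatment.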
ELG1 DNA repair – qHTS screen for small molecules that inhibit ELG1-dependent DNA repair in human embryonic kidney (HEK293T) cells expressing luciferase-tagged ELG1; HEK293T ELG1-luciferase reporter, luminescence, 16 h; DNA damage induced by 5-fluorouridine; Potency, µM (series often up to 46.1 µM), inactives show top-dose activity change, negative = inhibition, hits mostly inhibitors; actives 2.3% (n = 330,000); AID 504467, 2011; also: potency is read from the fitted curve at half-maximal effect; nearly all actives have a fitted effect of over 55% in size
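Quantitative HTS, concentration-response format. 2,000 cells/well co-treated with 5-fluorouridine and compound, 16 hr in 5% CO2 at 37 °C; ONE-Glo luminescence read after 30 min.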
Active calls of the source: *; ? = inconclusive; . = not tested or not shown; ! = a repeat was not active; [ ] = another dose, or the depositor's remark. Unless noted, calls follow the shape of the dose curve; as a rule, active = well fitted curve in the direction sought with a large enough effect; inconclusive = small, poorly fitted or top-dose-only effect, or another doubt; inactive = no such curve, though single readings can be large; an effect the other way counts as inactive or inconclusive. Unless noted, % is scaled to controls: 0 for no effect and ±100 for the full control effect.

SMILES	DT40 TDP1 CPT	HT1080 IDH1KD tx	DT40 TDP1 no CPT	IL-1B inflam inh	HT1080NT lethal	ELG1 DNA repair
N#CCC(=O)Nc1ccc(C(=O)NCC(c2ccco2)N2CCCCC2)cc1 (stereo unspecified)	18%	-3%	0%	20	-3%	11%
COc1cc(NC(=O)c2ccc(Cl)cc2)c(OC)cc1Cl	?	-11%	?	3	3%	7%
COc1ccccc1C(=O)Nc1ccnn1C1CCN(CC2CC=CCC2)CC1 (stereo unspecified)	-8%	5%	4%	-3	8%	?
Cc1cn(-c2cc(NC(=O)c3ccc(C)c(NC(=O)c4cccc(-c5cn[nH]c(=O)c5)c4)c3)cc(C(F)(F)F)c2)cn1	?	0%	?	-94*	0%	?
COc1ccc(C(=O)NC(=S)NNC(=O)c2ccccc2O)cc1	15µM*	-25%	12µM*	63	-16%	17%
CCC1CCCCN1C(=O)Cn1c(=O)n(-c2ccc(Cl)c(Cl)c2)c(=O)c2c(C)c(C(=O)N(C)C)sc21 (stereo unspecified)	-2%	.	-16%	.	.	.
CCOc1ccc(/C=C/c2nc(C#N)c(N3CCN(CC)CC3)o2)cc1	6.5µM*	.	5.8µM*	.	.	.
O=C(NC(=S)N1CCN(c2ccc([N+](=O)[O-])cc2)CC1)c1ccc(F)cc1	?	-7%	26µM*	16	-12%	4%
O=c1[nH]c(N/N=C/c2ccc(O)cc2)nc2ccccc12	26µM*	0%	23µM*	63	0%	?
Nc1nc2c(Br)ccc(Br)c2cc1C(=O)NCc1cccc2ccccc12	?	16µM*	?	-2	-20%	.
CCc1ccc(OCCOCC(O)CN(CCO)CCO)cc1 (stereo unspecified)	-3%	10%	-6%	5	17%	3%
Cc1oc(-c2ccccc2NC(=O)C2CCC2)nc1CNC(=O)c1ccc2ccccc2c1	2%[9.04 µM]	.	-9%	.	.	.
Cc1nc2c(C(=O)N3CCN(c4ccccn4)CC3)cnn2c(C)c1Cc1cccc(Cl)c1	?	?	23µM*	13	?	4%
CCOc1cccc(C2c3c(oc4ccc(F)cc4c3=O)C(=O)N2c2cc(C)ccn2)c1 (stereo unspecified)	16µM*	.	23µM*	.	.	.
O=c1[nH]c2c(cc1CNCCN1CCOCC1)c(-c1cccc(F)c1)nn2-c1ccccc1	.	.	.	.	.	7%
CCCC(=O)N1CCCC(c2cc(C(=O)NCc3ccc(F)cc3)no2)C1 (stereo unspecified)	-3%	11%	-26%	-1	3%	.
O=C(NC(=S)NNC(=O)c1ccco1)c1ccc(F)cc1	?	?	16µM*	18	-28%	-5%
CCOC(=O)c1c(C)oc2ncnc(N3CCN(c4ccc(C)cc4C)CC3)c12	21µM*	.	23µM*	.	.	.
CN(CC(=O)Nc1cccc2ccccc12)C(=O)/C=C/c1cccs1	3%	-9%	-37%	-18	-1%	16%
Cc1ccc(-c2cc(C(=O)N3CC(C)CC(C)C3)c3ccccc3n2)o1 (stereo unspecified)	?	?	18µM*	?	-12%	0%
O=c1/c(=C\c2ccc(O)cc2)sc2nc(-c3ccccc3)c(-c3ccccc3)n12	?	18%	?	-57*	3%	3%
Cc1cc(SCC(=O)NCC2CCCO2)nc2ccccc12 (stereo unspecified)	3%	5%	2%	22	1%	1%
O=C(C1CCCN(Cc2ccccc2)C1)N1CCCCC1 (stereo unspecified)	8%	11%	1%	14	10%	4%
COc1ccccc1CNc1ncnc2sc(C(=O)N(C)C(C)C)c(C)c12	-4%[9.04 µM]	.	?	.	.	.
COc1cccc(NC(=O)c2ccc3c(c2)CCN3S(C)(=O)=O)c1	?	1%	?	?	-7%	17%
SMILES	DT40 TDP1 CPT	HT1080 IDH1KD tx	DT40 TDP1 no CPT	IL-1B inflam inh	HT1080NT lethal	ELG1 DNA repair
NS(=O)(=O)c1ccc(CCNC(=O)Cn2c(=O)c3cccn3c3cccnc32)cc1	1%	-1%	21%	23	18%	4%
CC(=O)SCC(=O)N=c1sc2cc(F)ccc2n1C	?	11%	21µM*	-6	13%	.
COc1ccc(-c2csc(NC(=O)C3CCCO3)n2)cc1 (stereo unspecified)	?	16%	21µM*	21	7%	17%
O=Nc1c(O)[nH]c2ccc(F)cc12	2%	0%	-15%	-88*	-4%	-4%
COc1cccc(NC(=O)N2CCC(n3c(C)nc4cccnc43)CC2)c1	-13%	.	3%	.	.	.
COC(=O)N1CCC2(CC1)CN(c1cccc(-c3ccccc3)c1)C2	-30%	.	18µM*	.	.	.
COc1cc(C(O)c2nc(-c3ccccc3C)cs2)ccc1F (stereo unspecified)	?	?	?	4	?	.
Cc1cc(C(=O)CN2C(=O)NC(C)(CC(C)C)C2=O)c(C)n1-c1ccc2c(c1)OCO2 (stereo unspecified)	?	-3%	23µM*	-25	-3%	-9%
CCC(C)c1ccccc1OCCCNC1CCCC1 (stereo unspecified)	?	-24%	18µM*	-70*	-27%	1%
CCOC(=O)C[n+]1c(C)sc2ccc(OC)cc21	8.2µM*	?	8.2µM*	-28	?	-8%
Cc1ccc(-c2nc3cc(C)c(Br)c(C)n3c2CC(C)(C)C)cc1	9.2µM*	-23%	16µM*	48	-6%	.
CN(C)S(=O)(=O)c1cccc(C(=O)N2CCN(S(=O)(=O)c3ccc4c(c3)OCCO4)CC2)c1	?	1%	16µM*	10	-2%	.
COc1ccc(C(=O)NCCc2nc3ccccc3[nH]2)cc1	-19%	.	-3%	.	.	.
CC(C)CNCC(=O)N1c2ccccc2Sc2ccccc21	16µM*	-1%	?	-10	0%	6%
O=C1c2ccccc2C(Nc2cccnc2)N1Cc1ccc2c(c1)OCO2 (stereo unspecified)	1%	-11%	-10%	0	-3%	5%
CC1(NC(=O)CSc2nnc(-c3c[nH]c4ccccc34)n2C2CC2)CCS(=O)(=O)C1 (stereo unspecified)	-10%	9%	-18%	4	13%	-2%
CCN1C(=O)CC(Sc2ccccc2C(=O)O)C1=O (stereo unspecified)	2%	8%	4%	0	-1%[9.24 µM]	8%
N=c1c(S(=O)(=O)c2ccc(Br)cc2)cc2c(=O)n3ccccc3nc2n1Cc1ccco1	9.2µM*	-2%	6.5µM*	?	-5%	0%
CCC(CC)C(=O)Nc1nnc(S(=O)(=O)N(C)c2cc(C)cc(C)c2)s1	-24%	.	?	.	.	.
Cc1ccccc1OCC(=O)NC(=S)Nc1ccc2c3c(cccc13)CC2	18µM*	-2%	18µM*	-2	9%	8%

High-throughput results (PubChem)
